From PubChem BioAssay
Activity calls are given as the source filed them. Unless noted, the rule behind the calls is not given here.

How the values were obtained:
[1] = system: Wnt5a (protein binding on small-molecule microarray); test: Wnt5a binders on small-molecule microarray, primary screen, biophysical, 635/667 nm fluorescence (AID 1142); settings: 635 nm fluorescence, higher = more signal;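 note: fluorescence read at 667 nm with signal to noise per printed feature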
[2] = cell viability in Huh7 cells, primary screen, cytotoxicity control for HCV replication inhibitor project, CellTiter-Glo luminescence, basal, 48 h (AID 1143); settings: Huh7 HCV replicon, higher = more signal, called active from +8 up or from −8 down;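 note: Huh7 hepatoma cells carrying a hepatitis C replication reporter with no stimulus; test concentration not given here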
[3] = P. aeruginosa biofilm formation inhibitors, primary screen, PAO1 strain, BacTiter-Glo luminescence, LB-PBS (AID 1144); settings: 12 h, higher = more signal
[4] = CREB reporter modulators without forskolin, primary screen, cell-based, PC12, CRE-LacZ reporter, unstimulated (AID 1145); settings: no forskolin, luminescence, 4.5 h, higher = more signal, called active from +8 up or from −8 down
[5] = CREB reporter modulators under forskolin, primary screen, cell-based, PC12, CRE-LacZ reporter, forskolin-stimulated (AID 1146); settings: luminescence, 4.5 h, higher = more signal, called active from +8 up or from −8 down;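 note: PC12 cells with 6xCRE LacZ reporter stimulated by forskolin 10 µM; beta-galactosidase reporter signal reflecting CREB driven transcription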
[6] = molecular target: Streptavidin (Streptomyces avidinii) (UniProt P22629); test: streptavidin binders on small-molecule microarray, primary screen, artefact control for SMM compound annotation, biophysical, 635/667 nm fluorescence (AID 1147); settings: streptavidin binding, higher = more signal;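 note: signal reflects streptavidin binding to arrayed compounds as a control protein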
[7] = small-molecule binders of probe aInhba, primary screen, biochemical, small-molecule microarray, 635/667 nm fluorescence (AID 1148); settings: higher = more signal;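 note: score merges 667nm spot fluorescence with signal-to-noise for antibody binding to printed compounds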
Torsin-1A (Homo sapiens) [8] = molecular target: Torsin-1A (Homo sapiens) (UniProt O14656); test: torsin A binders from cell lysate, primary screen, small-molecule microarray, wild-type, 635/667 nm (AID 1149); settings: COS7 hTOR1A-WT lysate, 635 nm fluorescence, higher = more signal
Torsin-1A (Homo sapiens) [9] = molecular target: Torsin-1A (Homo sapiens) (UniProt O14656); test: small-molecule binders of mutant TOR1A in lysate, primary screen, cell lysate, small-molecule microarray, COS7 lysate, 635/667 nm fluorescence (AID 1150); settings: COS7 hTOR1A mutant lysate, 635 nm fluorescence, higher = more signal;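 note: score pools 667 nm emission and signal to noise measuring lysate protein binding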
[10] = system: Sonic hedgehog protein (Shh); test: small-molecule binders of Shh protein, primary screen, biochemical, small-molecule microarray, 635/667 nm fluorescence (AID 1151); settings: small-molecule microarray binding, 635 nm fluorescence; higher = more signal;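 note: Shh protein binding to compounds spotted on small-molecule microarray slides; score combines spot fluorescence intensity with signal-to-noise across triplicate slides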
[11] = E. coli DRC41 culture turbidity changes, primary screen, E. coli filamentation inducer project, strain DRC41, OD650, 48 h (AID 1152);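 note: E. coli MC1000 strain DRC41 lacking acrAB efflux pump and sulA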; settings: E. coli DRC41 (acrAB sulA), higher = more signal, called active from +8 up or from −8 down
[12] = small-molecule binders of probe aLefty1, primary screen, biochemical, small-molecule microarray, 635/667 nm fluorescence (AID 1153); settings: higher = more signal;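 note: score merges spot fluorescence with signal-to-noise ratio from the scanned slide images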
[13] = PSAC antagonists in infected red cells, primary screen, cell-based, P. falciparum Indochina, OD700, 1 h (AID 1154); settings: P. falciparum Indochina infected RBC osmotic lysis, higher = more signal, called active from +8 up or from −8 down
[14] = PSAC antagonists in infected red cells, primary screen, cell-based, P. falciparum Indochina, OD700, 2 h (AID 1155);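 note: lysis reports solute entry through the parasite surface anion channel PSAC; channel blockers reduce lysis of infected cells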; settings: P. falciparum Indochina infected erythrocytes, osmotic lysis OD700; higher = more signal, called active from +8 up or from −8 down
[15] = osmotic lysis modulators in infected erythrocytes, primary screen, PSAC antagonist project, cell-based, P. falciparum Indochina, OD700, 3 h (AID 1156); settings: higher = more signal, called active from +8 up or from −8 down
[16] = PSAC antagonists in infected red cells, primary screen, cell-based, P. falciparum Indochina, OD700, 18 h (AID 1157); settings: P. falciparum Indochina infected erythrocytes, osmotic lysis OD700, 18 h; higher = more signal, called active from +8 up or from −8 down
[17] = modulators of S6 phosphorylation in cells, primary screen, cell-based, A549, cytoblot, luminescence, serum-stimulated (AID 1158); settings: A549 phospho-S6 cytoblot, 5 h, higher = more signal;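 note: serum-stimulated A549 lung adenocarcinoma cells; signal is phosphorylated S6 detected by cytoblot immunostaining with HRP secondary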
[18] = molecular target: NADPH oxidase 2 (Homo sapiens) (UniProt P04839); test: NOX2-dependent H2O2 signal modulators, primary screen, NOX inhibitor project, cell-based, HEK293-NOX2, PMA-stimulated, Amplex Red fluorescence (AID 1159); settings: 45 min, higher = more signal, called active from +8 up or from −8 down; note: test concentration not given here
[19] = molecular target: NADPH oxidase 4 (Homo sapiens) (UniProt Q9NPH5); test: NOX4-dependent H2O2 signal modulators, primary screen, NOX inhibitor project, cell-based, HEK293-NOX4, tetracycline-induced, Amplex Red fluorescence (AID 1160); settings: 45 min, higher = more signal, called active from +8 up or from −8 down
[20] = molecular target: NADPH oxidase 5 (Homo sapiens) (UniProt Q96PH1); test: NOX5-dependent H2O2 signal modulators, primary screen, NOX inhibitor project, cell-based, HEK293-NOX5, Amplex Red fluorescence (AID 1161); settings: HEK293-NOX5, ionomycin, 45 min, higher = more signal
Chain of NADPH oxidase 5 (Homo sapiens) (Q96PH1 whole entry, looked up): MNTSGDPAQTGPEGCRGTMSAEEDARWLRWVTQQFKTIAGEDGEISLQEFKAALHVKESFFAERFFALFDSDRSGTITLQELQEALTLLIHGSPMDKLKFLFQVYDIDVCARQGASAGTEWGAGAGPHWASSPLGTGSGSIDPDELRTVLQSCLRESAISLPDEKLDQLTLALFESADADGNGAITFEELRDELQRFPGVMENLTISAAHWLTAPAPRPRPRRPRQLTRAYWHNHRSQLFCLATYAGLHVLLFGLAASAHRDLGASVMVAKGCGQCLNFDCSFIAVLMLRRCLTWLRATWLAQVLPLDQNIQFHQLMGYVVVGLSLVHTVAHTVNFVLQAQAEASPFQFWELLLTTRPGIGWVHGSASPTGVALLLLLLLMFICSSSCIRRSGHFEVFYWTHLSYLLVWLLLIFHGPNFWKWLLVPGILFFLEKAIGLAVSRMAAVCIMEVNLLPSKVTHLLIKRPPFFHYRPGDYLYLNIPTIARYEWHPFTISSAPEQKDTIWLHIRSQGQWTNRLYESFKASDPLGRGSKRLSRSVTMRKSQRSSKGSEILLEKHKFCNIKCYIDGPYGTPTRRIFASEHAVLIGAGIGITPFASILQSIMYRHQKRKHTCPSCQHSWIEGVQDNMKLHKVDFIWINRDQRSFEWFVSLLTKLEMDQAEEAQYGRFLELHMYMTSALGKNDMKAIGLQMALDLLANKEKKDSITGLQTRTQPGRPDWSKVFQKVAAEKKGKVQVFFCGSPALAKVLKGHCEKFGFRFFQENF

Chain of NADPH oxidase 2 (Homo sapiens) (P04839 whole entry, looked up): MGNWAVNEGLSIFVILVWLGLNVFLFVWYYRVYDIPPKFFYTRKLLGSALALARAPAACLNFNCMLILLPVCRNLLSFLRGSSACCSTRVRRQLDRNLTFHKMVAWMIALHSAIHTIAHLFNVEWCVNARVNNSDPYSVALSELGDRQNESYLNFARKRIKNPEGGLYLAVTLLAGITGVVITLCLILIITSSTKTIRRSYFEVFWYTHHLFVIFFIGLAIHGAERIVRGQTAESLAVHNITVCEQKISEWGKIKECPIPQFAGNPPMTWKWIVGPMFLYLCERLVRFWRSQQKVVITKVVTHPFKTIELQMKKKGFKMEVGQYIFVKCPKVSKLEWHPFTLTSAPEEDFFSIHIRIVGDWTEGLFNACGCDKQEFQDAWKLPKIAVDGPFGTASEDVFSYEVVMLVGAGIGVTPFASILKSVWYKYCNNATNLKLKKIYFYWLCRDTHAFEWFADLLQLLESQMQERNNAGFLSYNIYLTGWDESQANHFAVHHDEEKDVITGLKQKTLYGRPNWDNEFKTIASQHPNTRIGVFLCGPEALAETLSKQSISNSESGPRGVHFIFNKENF
Chain of Streptavidin (Streptomyces avidinii) (P22629 whole entry, looked up): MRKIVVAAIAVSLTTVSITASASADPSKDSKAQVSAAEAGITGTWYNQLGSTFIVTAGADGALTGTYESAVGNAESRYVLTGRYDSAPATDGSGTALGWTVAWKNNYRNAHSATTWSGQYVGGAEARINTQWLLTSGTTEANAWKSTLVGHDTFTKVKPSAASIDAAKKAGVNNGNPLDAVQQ
Chain of NADPH oxidase 4 (Homo sapiens) (Q9NPH5 whole entry, looked up): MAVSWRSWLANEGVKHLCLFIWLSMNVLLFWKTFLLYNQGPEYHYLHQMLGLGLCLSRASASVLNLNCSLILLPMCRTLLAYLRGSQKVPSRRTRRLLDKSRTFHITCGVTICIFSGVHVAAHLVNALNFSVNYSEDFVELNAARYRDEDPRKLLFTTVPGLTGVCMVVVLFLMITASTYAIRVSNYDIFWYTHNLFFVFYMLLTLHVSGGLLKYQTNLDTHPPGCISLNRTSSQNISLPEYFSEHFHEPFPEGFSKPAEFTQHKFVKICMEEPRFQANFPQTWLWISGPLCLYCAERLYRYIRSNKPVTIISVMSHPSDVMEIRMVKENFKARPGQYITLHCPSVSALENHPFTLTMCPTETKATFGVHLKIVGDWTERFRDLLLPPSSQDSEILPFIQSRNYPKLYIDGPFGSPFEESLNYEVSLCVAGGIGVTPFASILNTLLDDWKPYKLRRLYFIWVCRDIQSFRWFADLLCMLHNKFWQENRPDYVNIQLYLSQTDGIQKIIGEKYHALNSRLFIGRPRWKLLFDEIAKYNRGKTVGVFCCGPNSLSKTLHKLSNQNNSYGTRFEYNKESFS
Chain of Torsin-1A (Homo sapiens) (O14656 whole entry, looked up): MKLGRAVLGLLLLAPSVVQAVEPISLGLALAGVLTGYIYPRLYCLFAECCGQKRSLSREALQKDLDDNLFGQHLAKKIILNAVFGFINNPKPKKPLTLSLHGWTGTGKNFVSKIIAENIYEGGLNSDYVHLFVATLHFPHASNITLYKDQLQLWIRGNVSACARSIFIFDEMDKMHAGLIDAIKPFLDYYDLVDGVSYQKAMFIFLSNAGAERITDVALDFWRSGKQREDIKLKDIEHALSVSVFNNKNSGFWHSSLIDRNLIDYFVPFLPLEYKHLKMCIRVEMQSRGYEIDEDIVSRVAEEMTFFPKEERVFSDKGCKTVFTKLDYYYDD

| Structure (SMILES) | composite z-score [1] | z-score [2] | z-score [3] | z-score [4] | z-score [5] | composite z-score [6] | composite z-score [7] | composite z-score (Torsin-1A (Homo sapiens) [8]) | composite z-score (Torsin-1A (Homo sapiens) [9]) | composite z-score [10] | z-score [11] | composite z-score [12] | z-score [13] | z-score [14] | z-score [15] | z-score [16] | z-score [17] | z-score [18] | z-score [19] | z-score [20] |
| --- | --- | --- | --- | --- | --- | --- | --- | --- | --- | --- | --- | --- | --- | --- | --- | --- | --- | --- | --- | --- |
| COC(=O)[C@H](C)NC(=O)CCC1CC(OC(=O)NCc2ccc3c(c2)OCO3)CC2(CCCC(COC(=O)NCC(c3ccccc3)c3ccccc3)O2)O1 (stereo not given in full) | 0.6 | -4.67 (inactive) | -0.405 (inactive) | -0.437 (inactive) | 1.96 (inactive) | 0.693 | -0.0719 | 0.0104 | 0.947 | 1.97 | 0.246 (inactive) | -0.0969 | 17.6 (active) | 4.8 (inactive) | 1.34 (inactive) | -0.685 (inactive) | 3.66 | -1.25 (inactive) | -1.5 (inactive) | -3.77 |
| O=C1[C@H]2[C@H]3[C@H](O)[C@H](O)CC(=NOCc4ccccc4)[C@H]3CC[C@H]2C(=O)N1Cc1ccc2c(c1)OCO2 | -0.0988 | -1.96 (inactive) | 1.66 (inactive) | -0.203 (inactive) | -0.915 (inactive) | 0.484 | -0.15 | 0.0874 | 0.172 | 0.394 | -1.06 (inactive) | -0.147 | 19.4 (active) | 2.12 (inactive) | 0.686 (inactive) | 0.599 (inactive) | -0.702 | 0.414 (inactive) | -0.0657 (inactive) | -2.61 |
| C[C@H]1Cc2c(COc3ccccc3)nc3c(c2CO1)CN(CCOc1ccccc1)CC3 | 0.0543 | -0.491 (inactive) | -1.96 (inactive) | 3.54 (inactive) | -0.632 (inactive) | 0.426 | -0.157 | 0.53 | 0.217 | 1.21 | 0.49 (inactive) | 0.2 | 3.74 (inactive) | 0.484 (inactive) | 1.68 (inactive) | 0.908 (inactive) | 0.44 | 0.539 (inactive) | 0.191 (inactive) | -0.00428 |
| CO[C@@H]1COC(=O)[C@H](CCSC)NC(=O)CC=C[C@@H](C)COC(=O)[C@H](C)NC(=O)CC=C[C@H]1C | 0.312 | 0.208 (inactive) | 0.0303 (inactive) | 1.97 (inactive) | -0.306 (inactive) | -0.793 | -0.103 | 1.49 | 0.152 | 1.46 | 0.675 (inactive) | -0.231 | -0.0455 (inactive) | 0.327 (inactive) | 0.033 (inactive) | 0.353 (inactive) | 0.399 | -0.906 (inactive) | -0.0183 (inactive) | 0.0788 |
| O=C1OCCC=C1C(O)CCc1ccccc1 (stereo not given) | 0.0626 | 0.104 (inactive) | 1.15 (inactive) | 0.196 (inactive) | 0.571 (inactive) | 0.992 | -0.0562 | -0.0693 | 0.0478 | 0.316 | -0.27 (inactive) | -0.057 | 0.512 (inactive) | -0.57 (inactive) | -0.177 (inactive) | -0.193 (inactive) | -0.136 | -0.428 (inactive) | 0.0181 (inactive) | 0.111 |
| CCOC(=O)[C@H](CC(C)C)NC(=O)CCC1CC(OC(=O)NCc2cccc3ccccc23)CC2(CCCC(COC(=O)NCCCN3CCCC3=O)O2)O1 (stereo not given in full) | -0.144 | -0.961 (inactive) | -0.908 (inactive) | -0.437 (inactive) | 0.501 (inactive) | 0.286 | -0.128 | 0.316 | 0.299 | 0.956 | 0.261 (inactive) | -0.177 | 0.51 (inactive) | 0.936 (inactive) | 0.662 (inactive) | 0.295 (inactive) | 0.285 | 1.51 (inactive) | 0.133 (inactive) | -0.877 |
| CC(=O)Nc1ccc([C@@H]2N[C@H](C(=O)O)CC[C@H]2C)cc1 | 0.101 | 0.138 (inactive) | -1.51 (inactive) | -0.884 (inactive) | -1.21 (inactive) | -0.0013 | -0.101 | 0.746 | 0.371 | 0.2 | 0.961 (inactive) | -0.017 | -0.188 (inactive) | 0.182 (inactive) | -0.23 (inactive) | -0.267 (inactive) | 0.699 | -0.121 (inactive) | 0.195 (inactive) | 0.13 |
| COC(=O)[C@@H]1CC[C@H](C)[C@@H](c2ccc(C)cc2)N1C(=O)c1ccc(C=NO[C@@H](C)c2cn([C@H](CO)Cc3ccccc3)nn2)cc1 | 0.408 | -2.15 (inactive) | 0.476 (inactive) | 5.32 (inactive) | -0.216 (inactive) | 0.279 | -0.024 | 0.243 | 0.634 | 0.738 | 0.442 (inactive) | -0.0615 | 4.57 (inactive) | 1.12 (inactive) | 0.809 (inactive) | 0.907 (inactive) | 0.406 | -3.24 (inactive) | -1.13 (inactive) | -3.8 |
